Out of some 39,000 compounds screened, about 3,300 (8.5%) were called active. Shown is part of a subset that was picked to be rich in actives.

The test system of this experiment is HepG2. In words: cytotoxicity call (relative viability < 0.9). The note with it: 10 µM.
Take `CC(CCc1ccccc1)NC(C)C(O)c1ccc(O)cc1.Cl` (centres undefined): the cytotoxicity call is “inactive”.

On to `O=C1CNC[C@@H]2c3cccc(F)c3CCN12`, for which the cytotoxicity call was “inactive”.

Turning to `Cc1c(N)nc([C@H](CC(N)=O)NC[C@@H](N)C(N)=O)nc1C(=O)N[C@H](C(=O)N[C@@H](C)[C@H](O)[C@@H](C)C(=O)N[C@@H](C(=O)NCCc1nc(-c2nc(C(=O)NCCC[S+](C)C)cs2)cs1)[C@@H](C)O)[C@@H](O[C@H]1O[C@H](CO)[C@H](O)[C@@H](O)[C@H]1O[C@H]1O[C@H](CO)[C@@H](O)[C@H](OC(N)=O)[C@@H]1O)c1c[nH]cn1`, the cytotoxicity call is “inactive”.

As for `CC(C)C[C@H](NC(=O)[C@H](CO)NC(=O)CNC(=O)[C@H](CC(C)C)NC(=O)[C@H](CCC(=O)O)NC(=O)[C@H](Cc1ccc(O)cc1)NC(=O)[C@H](CO)NC(=O)[C@H](CC(N)=O)NC(=O)[C@H](Cc1ccccc1)NC(=O)[C@H](CO)NC(=O)[C@@H](N)CSSC[C@H](N)C(=O)N[C@@H](Cc1ccc(O)cc1)C(=O)NCC(=O)N[C@@H](CCCNC(=N)N)C(=O)N[C@@H](CCCCN)C(=O)N[C@@H](CCCCN)C(=O)N[C@@H](CCCNC(=N)N)C(=O)N[C@@H](CCCNC(=N)N)C(=O)N[C@@H](CCC(N)=O)C(=O)N[C@@H](CCCNC(=N)N)C(=O)N[C@@H](CCCNC(=N)N)C(=O)N[C@@H](CCCNC(=N)N)C(=O)O)C(=O)O`, the cytotoxicity call was “inactive”.

On to `N[C@H]1CNC(=O)C1`, for which the cytotoxicity call is “inactive”.

Take `CC[C@@H](CN)c1ccccc1`: the cytotoxicity call was “inactive”.

Consider `O=C(NC(=O)c1c(F)cccc1F)Nc1cc(Cl)c(OC(F)(F)C(F)C(F)(F)F)cc1Cl` (centres undefined), for which the cytotoxicity call was “active”.

Take `C[N+](C)(C)CCCl`: the cytotoxicity call is “inactive”.

For the molecule `Cc1[nH]c2ccccc2c1CCN`, the cytotoxicity call is “inactive”.

Turning to `OC[C@@H](O)Cc1ccc2c(c1)OCO2`, the cytotoxicity call is “inactive”.

In the case of `c1ccc2c(c1)[nH]c1cnccc12`, the cytotoxicity call is “inactive”.

Take `CC(N)C(O)c1ccc(O)c(O)c1` (centres undefined): the cytotoxicity call is “inactive”.

As for `OCC[N+]12CN3CN(CN(C3)C1)C2`, the cytotoxicity call was “inactive”.

For `O=C(O)CF.[NaH]`, the cytotoxicity call is “inactive”.

For `Cc1ccc(C)c(C(=O)[C@H](N)CC(C)C)c1`, the cytotoxicity call is “inactive”.

In the case of `CC(=O)O.Cc1cc2c(C(C)C)c(O)c(O)c(C=O)c2c(O)c1-c1c(C)cc2c(C(C)C)c(O)c(O)c(C=O)c2c1O`, the cytotoxicity call is “inactive”.

With `CO[C@@H]1[C@H](OC(=O)NC(=O)CCl)CC[C@]2(CO2)[C@H]1[C@@]1(C)O[C@@H]1CC=C(C)C`, the cytotoxicity call was “inactive”.

With `CN1[C@@H]2CC[C@H]1CNC(=O)C2`, the cytotoxicity call is “inactive”.

Take `CC1(C)CCNC1=O`: the cytotoxicity call was “inactive”.

Regarding `CC(=O)O[C@H]1C[C@@H](OC(C)=O)C(C)(C)[C@@H]2C[C@@H](OC(C)=O)[C@]3(C)[C@H](CC[C@@]4(C)[C@H](c5ccoc5)C[C@H]5O[C@@]534)[C@@]12C`, the cytotoxicity call is “inactive”.

Turning to `COC(=O)CC1=C(C(=O)OC)[C@]2(C(=O)Nc3ccccc32)C(C(=O)OC)C(=N)O1` (some centres undefined), the cytotoxicity call is “inactive”.

Take `CCn1cc(C(=O)[O-])c(=O)c2cc3c(cc21)OCO3.[K+]`: the cytotoxicity call is “inactive”.

Consider `CC(C)Oc1ncccc1CN`, for which the cytotoxicity call was “inactive”.

For `c1cncc(N2CCNCC2)c1`, the cytotoxicity call is “inactive”.

Regarding `C=CC1CN2CCC1CC2C(O)c1ccnc2ccccc12` (centres undefined), the cytotoxicity call is “inactive”.

Consider `CCOP(=S)(OCC)SCSP(=S)(OCC)OCC`, for which the cytotoxicity call was “inactive”.

With `C[C@@H]1[C@H](O)[C@@H](C)/C=C\C=C/CC\C=C/C=C\C=C/C=C\[C@@H](O[C@@H]2O[C@H](C)[C@@H](O)[C@H](N)[C@@H]2O)C[C@@H]2O[C@](O)(C[C@@H](O)[C@H](O)CC[C@@H](O)C[C@@H](O)C[C@@H](O)CC(=O)O[C@H]1C)C[C@H](O)[C@H]2C(=O)O`, the cytotoxicity call is “inactive”.

Take `COC(=O)[C@H]1CNCCN1c1ccccc1`: the cytotoxicity call is “inactive”.

Consider `C[C@@H](N)C(=O)N[C@@H](CO)C(=O)N[C@H](C(=O)N[C@H](C(=O)N[C@H](C(=O)N[C@@H](CC(N)=O)C(=O)N[C@@H](Cc1ccc(O)cc1)C(=O)N[C@H](C(N)=O)[C@@H](C)O)[C@@H](C)O)[C@@H](C)O)[C@@H](C)O`, for which the cytotoxicity call was “inactive”.

In the case of `Cl.Clc1ccc(C(OCCN2CCCCC2)c2ccccc2)cc1` (centres undefined), the cytotoxicity call was “active”.

`COc1c(C[C@@H](C)O)c2c3c(C[C@@H](C)O)c(OC)c(=O)c4c(O)cc5c(c6c(cc(O)c(c1=O)c62)OCO5)c43`: the cytotoxicity call is “active”.

As to `O=C(CCCN1CCC2(CC1)C(=O)N(Cc1cccc(F)c1)CN2c1ccccc1)c1ccc(F)cc1`, the cytotoxicity call is “active”.

On to `[N-]=[N+]=Nc1ccc2[nH]ccc2c1`, for which the cytotoxicity call was “inactive”.

Turning to `O=C(O)C[C@H]1CC[C@@H]2NC[C@H](O)COC[C@H]2O1`, the cytotoxicity call is “inactive”.

Take `CCNC(=O)[C@H]1O[C@H](n2cnc3c(N)ncnc32)[C@@H](O)[C@@H]1O`: the cytotoxicity call is “inactive”.

For the molecule `O=C([O-])Cc1ccccc1.[Na+]`, the cytotoxicity call was “inactive”.

Regarding `NC1(c2ccc(F)cc2)CCC1`, the cytotoxicity call was “inactive”.

`COC1C(O)C(C)OC(OC2CCC3(C=O)C(CCC4C3CCC3(C)C(C5=CC(=O)OC5)CCC43O)C2)C1O` (centres undefined): the cytotoxicity call was “active”.

As for `CC1OC(OC2CC(O)C3(CO)C4C(O)CC5(C)C(C6=CC(=O)OC6)CCC5(O)C4CCC3(O)C2)C(O)C(O)C1O.O.O.O.O.O.O.O.O` (centres undefined), the cytotoxicity call is “active”.

With `O[C@@]12CCCC[C@@H]1CNCC2`, the cytotoxicity call is “inactive”.

Turning to `CCC(C(N)=O)N1CCCC1=O` (centres undefined), the cytotoxicity call is “inactive”.

Regarding `O=[N+]([O-])C(Br)(CO)CO` [listing 1 of 2 here], the cytotoxicity call is “active”.

On to `CN(CCC[C@@H](O)c1cccnc1)[NH2+][O-]`, for which the cytotoxicity call is “inactive”.

In the case of `CC(C)(C)[C@]1(O)C[C@@H]2OC(=O)C[C@]23C(=O)O[C@@H]2OC(=O)[C@H](O)[C@]231`, the cytotoxicity call is “inactive”.

With `C[C@@H]1O[C@@H](OC(=O)Cc2ccccc2)[C@H](O)[C@H](O)[C@H]1O`, the cytotoxicity call was “inactive”.

In the case of `O=[N+]([O-])C(Br)(CO)CO` [listing 2 of 2 here], the cytotoxicity call is “active”.

On to `COc1cc2c(cc1OC)C1C(=O)c3ccc4c(c3OC1CO2)CC(C(C)C)O4` (centres undefined), for which the cytotoxicity call was “active”.

Consider `O=C(O)Cc1cnc[nH]1`, for which the cytotoxicity call is “inactive”.

On to `Cn1c(CCN)nc2ccccc21`, for which the cytotoxicity call was “inactive”.

For `CN1CCC2(C)c3cc(O)ccc3N(C)C12.O=C(O)C=CC(=O)O` (centres undefined), the cytotoxicity call is “active”.

With `C[C@H]1CN([C@@H](C)CO)C(=O)CCCn2cc(nn2)CO[C@@H]1CN(C)C(=O)Oc1ccc2ccccc2c1`, the cytotoxicity call is “inactive”.

For `CC(=O)OC[C@]12CCC(C)=C[C@H]1O[C@@H]1[C@H](O)[C@@H](OC(C)=O)[C@@]2(C)[C@]12CO2`, the cytotoxicity call is “active”.

On to `C#CCN(C)C(C)Cc1ccccc1.Cl` (centres undefined), for which the cytotoxicity call was “inactive”.

With `CC(C)c1ccc2c(c1)[C@H](O)[C@H](N)CCO2`, the cytotoxicity call is “inactive”.

Consider `CCCC(=O)O[C@H]1CN2CC[C@H](O)[C@@H]2[C@@H](O)[C@@H]1O`, for which the cytotoxicity call was “inactive”.

As to `COc1cc2c(c(OC)c1OC)-c1ccc(OC)c(=O)cc1C(NC(C)=O)CC2` (centres undefined), the cytotoxicity call was “active”.

Take `CNc1ccc(C(=O)C[C@@H](O)CC[C@@H](C)[C@H]2OC(=O)C[C@@H](O)CC(=O)C[C@@H](O)C[C@@H](O)C[C@@H](O)C[C@@H](O)C[C@@]3(O)C[C@@H](O)[C@H](C(=O)OC)[C@@H](C[C@@H](O[C@@H]4O[C@H](C)[C@@H](O)[C@H](N)[C@@H]4O)\C=C/C=C\C=C/C=C\C=C/C=C\C=C/[C@@H]2C)O3)cc1`: the cytotoxicity call is “inactive”.

Take `CNC1C(O)C(OC2C(N)CC(N)C(OC3OC(C(C)O)C(O)C(O)C3N)C2O)OCC1(C)O` (centres undefined): the cytotoxicity call was “inactive”.

Turning to `CCCCOC(=O)C1=CC(=O)CC(C)(C)O1`, the cytotoxicity call was “active”.

In the case of `S=C=Nc1cccc(C2(N3CCCCC3)CCCCC2)c1`, the cytotoxicity call was “active”.

Consider `Cc1noc(C)c1C(=O)N1C[C@@H]2CCN[C@@H]2C1`, for which the cytotoxicity call was “inactive”.

For the molecule `CN1[C@@H]2C[C@@H](O)C[C@H]1[C@@H]1O[C@@H]12`, the cytotoxicity call is “inactive”.

On to `Nc1ncnc2c1ncn2CCOCP(=O)(O)O`, for which the cytotoxicity call is “inactive”.

For `[O-][n+]1ccccc1[S][Zn][S]c1cccc[n+]1[O-]`, the cytotoxicity call is “active”.

As to `NC(=O)c1cc([N+](=O)[O-])cc([N+](=O)[O-])c1` [listing 2 of 2 here], the cytotoxicity call was “inactive”.

On to `OCc1ccc2c(c1)OCO2`, for which the cytotoxicity call is “inactive”.

Turning to `CN(C)C(=O)CN1CCN(C)C(=O)[C@]12CCN(c1ncccn1)C2`, the cytotoxicity call was “inactive”.

In the case of `O=C1C=C2C=CC3CC2(O1)C1CCCCN31` (centres undefined), the cytotoxicity call is “active”.

As to `C[C@@H](N)Cc1ccco1`, the cytotoxicity call is “inactive”.

As for `O=c1[nH]c2ccccc2n1C1CCN(Cc2ccc(-c3nc4cc5[nH]cnc5cc4nc3-c3ccccc3)cc2)CC1`, the cytotoxicity call is “active”.

Regarding `C=CC=CCC1=C(C)C(OC(=O)C2C(C=C(C)C)C2(C)C)CC1=O` (centres undefined), the cytotoxicity call was “inactive”.

As to `COC(=O)[C@]1(Cc2ccccc2N=[N+]=[N-])N=C(c2ccc(OCCCO)cc2)O[C@@H]1c1ccccc1N=[N+]=[N-]`, the cytotoxicity call is “active”.

In the case of `C=C(C)[C@@H]1[C@H]2OC(=O)[C@@H]1[C@]1(O)C[C@H]3O[C@]34C(=O)O[C@H]2[C@]14C`, the cytotoxicity call is “inactive”.

With `NC(=O)c1cc([N+](=O)[O-])cc([N+](=O)[O-])c1` [listing 1 of 2 here], the cytotoxicity call was “inactive”.

On to `C[C@H](N)Cn1ccc2cc(F)c(Cl)cc21`, for which the cytotoxicity call was “inactive”.

Regarding `NC[C@@H](CC(=O)O)c1ccc(Cl)cc1`, the cytotoxicity call is “inactive”.

For `C[C@H](CO)N1C[C@H](C)[C@@H](CN(C)C(=O)Oc2ccccc2)OCc2ccccc2-c2c(n(C)c3ccccc23)C1=O`, the cytotoxicity call is “inactive”.

Consider `CN(C)[C@@H](CN)c1cccc(C(F)(F)F)c1`, for which the cytotoxicity call was “inactive”.

For the molecule `CN1CCc2cc3c(cc2C1C1OC(=O)c2c1ccc1c2OCO1)OCO3` (centres undefined), the cytotoxicity call was “inactive”.

With `COC(=O)[C@@]1(Cc2ccccc2N=[N+]=[N-])N=C(c2ccc(OCCCO)cc2)O[C@H]1c1ccccc1CN=[N+]=[N-]`, the cytotoxicity call was “inactive”.

As to `Nc1nc(Cl)ncc1[N+](=O)[O-]`, the cytotoxicity call is “inactive”.

With `CCCC[C@@H](C)[C@@H](OC(=O)C[C@@H](CC(=O)O)C(=O)O)[C@H](C[C@@H](C)C[C@H](O)CCCC[C@@H](O)C[C@H](O)[C@H](C)N)OC(=O)C[C@@H](CC(=O)O)C(=O)O`, the cytotoxicity call was “inactive”.

On to `C[C@@H](N)Cc1c[nH]c2ccc(OCc3cccs3)cc12`, for which the cytotoxicity call is “inactive”.

`COCCCNC(=O)[C@]1(Cc2ccccc2N=[N+]=[N-])N=C(c2ccc(OCCCO)cc2)O[C@@H]1c1ccccc1N=[N+]=[N-]`: the cytotoxicity call was “inactive”.

`OC1(c2cccnc2)CCNCC1`: the cytotoxicity call was “inactive”.

As to `Cc1nnc([C@H]2CCCNC2)o1`, the cytotoxicity call was “inactive”.

In the case of `c1nc(N2CCN3CCC[C@H]3C2)c2[nH]cnc2n1`, the cytotoxicity call was “inactive”.

As for `C[N+]1(C)C2CC(OC(=O)C(CO)c3ccccc3)CC1C1OC12.[Br-]` (centres undefined), the cytotoxicity call is “inactive”.

With `NC[C@H](CC(=O)O)c1ccc(Cl)cc1`, the cytotoxicity call is “inactive”.

`CN(C)[C@@H](CN)c1cn(C)c2ccccc12`: the cytotoxicity call is “inactive”.

Take `CC(C)Oc1ccccc1CCN`: the cytotoxicity call is “inactive”.

As for `CCC(=O)CCCCC[C@@H]1NC(=O)[C@H]2CCCCN2C(=O)[C@H]([C@H](C)CC)NC(=O)[C@H](Cc2cn(OC)c3ccccc23)NC1=O`, the cytotoxicity call is “active”.

For the molecule `C[C@H]1C[C@@H](O)[C@]2(O)[C@@]13CC(=O)OC[C@@]2(C)[C@](C)(O)C(=O)C3`, the cytotoxicity call was “inactive”.

On to `COC(C)(C)CCCC(C)CC=CC(C)=CC(=O)OC(C)C` (centres undefined), for which the cytotoxicity call is “inactive”.

Regarding `CC(C)[C@@]1(NC(=O)[C@H]2C[C@@H]3c4cccc5[nH]cc(c45)C[C@H]3N(C)C2)O[C@@]2(O)[C@H]3CCCN3C(=O)[C@@H](Cc3ccccc3)N2C1=O`, the cytotoxicity call was “inactive”.

Consider `O[C@H]1C2CN3CCN(C2)CC1(c1ccccc1)C3`, for which the cytotoxicity call is “inactive”.

As to `CCCC(=O)c1c(O)[nH]c(=O)[nH]c1=O`, the cytotoxicity call was “inactive”.

`CN1CCc2cc3c(cc2C1O)OCO3.Cl` (centres undefined): the cytotoxicity call is “inactive”.

As to `CN[C@@H]1[C@@H](O)[C@@H](O[C@@H]2[C@@H](O)[C@H](O[C@H]3O[C@H](CN)CC[C@H]3N)[C@@H](N)C[C@H]2N)OC[C@]1(C)O.CN[C@@H]1[C@@H](O)[C@@H](O[C@@H]2[C@@H](O)[C@H](O[C@H]3O[C@H]([C@@H](C)N)CC[C@H]3N)[C@@H](N)C[C@H]2N)OC[C@]1(C)O.CN[C@@H]1[C@@H](O)[C@@H](O[C@@H]2[C@@H](O)[C@H](O[C@H]3O[C@H]([C@@H](C)NC)CC[C@H]3N)[C@@H](N)C[C@H]2N)OC[C@]1(C)O`, the cytotoxicity call was “inactive”.

Values taken from the antibiotic and cytotoxicity screens of Wong et al. (2023).
